As usually defined, the AC50 is the concentration at which the activity in the assay is half-maximal.

Assay [1] has as its target human Tyrosine Protein Kinase Receptor Tie-2 (Tie2), TEK (gene 7010) (UniProt Q02763). Nature of the assay: NVS_ENZ_hTie2: NovaScreen (NVS) Enzymatic Assay for human Tyrosine Protein Kinase Receptor Tie-2 (Tie2) (AID 2283225). The method, boiled down:
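Substrate and product were separated by mobility shift and detected by fluorescence after a 1-hour reaction with recombinant Tie2. Chemicals passing a 25 uM single-point screen were titrated to a maximum of 50 uM. Results were normalized to DMSO baseline.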

Assay [2] concerns the target rat Monoamine Oxidase, MAO-B, Central (MAOBC), Maob (gene 25750) (UniProt P19643). Nature of the assay: NVS_ENZ_rMAOBC: NovaScreen (NVS) Enzymatic Assay for rat Monoamine Oxidase, MAO-B, Central (MAOBC) (AID 2283238). A digest of the protocol: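 Actives from a duplicate 25 uM screen went on to singleton concentration-response with a 50 uM maximum. Enzyme source was rat brain tissue MAO-B, assayed cell-free. Radiolabelled product was counted by scintillation 1.17 h post-dose, with signal loss relative to DMSO.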

The target of assay [3] is bovine Gamma-Aminobutyric Acid Type A Receptor BDZ, alpha 1 site (GABARa1), GABRA1 (gene 780973) (UniProt P08219). The experiment in a line: NVS_LGIC_bGABARa1: NovaScreen (NVS) Ligand-Gated Ion Channel Assay for bovine Gamma-Aminobutyric Acid Type A Receptor BDZ, alpha 1 site (GABARa1) (AID 2283321). The method, boiled down:
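Bovine cortex membrane preparation, benzodiazepine site on GABA-A alpha1; specific radioligand displacement read after 0.75 h by filtration and scintillation. Screen at 25 uM, then singleton titrations up to 50 uM; DMSO baseline.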

The target of assay [4] is rat Acetylcholinesterase (AChE), Ache (gene 83817) (UniProt P37136). Nature of the assay: NVS_ENZ_rAChE: NovaScreen (NVS) Enzymatic Assay for rat Acetylcholinesterase (AChE) (AID 2283233). A digest of the protocol: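 Compounds first screened at 25 uM in duplicate, then those passing threshold tested in concentration series up to 50 uM, against AChE from rat brain membranes. Enzyme activity read by absorbance at 0.33 h; inhibition scored versus DMSO.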
Sequence of rat Acetylcholinesterase (AChE), Ache (gene 83817) (P37136 whole entry, looked up): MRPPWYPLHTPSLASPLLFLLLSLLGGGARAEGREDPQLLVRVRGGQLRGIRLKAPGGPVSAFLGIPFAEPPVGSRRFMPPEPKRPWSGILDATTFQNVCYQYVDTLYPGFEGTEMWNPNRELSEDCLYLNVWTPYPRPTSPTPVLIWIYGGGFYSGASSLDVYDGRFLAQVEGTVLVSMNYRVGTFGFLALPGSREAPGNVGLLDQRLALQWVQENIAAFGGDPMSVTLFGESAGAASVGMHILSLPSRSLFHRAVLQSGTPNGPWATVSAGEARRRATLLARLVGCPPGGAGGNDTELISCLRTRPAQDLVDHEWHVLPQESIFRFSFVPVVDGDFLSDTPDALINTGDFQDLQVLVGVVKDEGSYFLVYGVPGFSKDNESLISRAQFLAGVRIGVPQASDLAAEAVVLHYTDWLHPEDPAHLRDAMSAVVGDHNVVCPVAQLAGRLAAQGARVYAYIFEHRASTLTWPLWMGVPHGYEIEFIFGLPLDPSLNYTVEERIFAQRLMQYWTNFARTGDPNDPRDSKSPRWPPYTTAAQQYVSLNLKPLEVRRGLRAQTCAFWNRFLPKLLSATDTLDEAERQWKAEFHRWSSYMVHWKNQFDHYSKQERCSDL

Assay [5] concerns the target Norway rat Vesicular Monoamine Transporter (VMAT2), neurotransmitter transporter, Slc18a2 (gene 25549) (UniProt Q01827). The experiment in a line: NVS_TR_rVMAT2: NovaScreen (NVS) Transporter Assay for Norway rat Vesicular Monoamine Transporter (VMAT2), neurotransmitter transporter (AID 2283376).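 Note: actives lower the bound radioligand signal below the DMSO level.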 The method, boiled down:
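Using rat forebrain membranes, specific radioligand binding to VMAT2 was measured by filtration and scintillation counting after 1 hour. Chemicals screened at 25 uM in duplicate, actives retested in concentration series, DMSO baseline.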

Assay [6] has as its target human Raf-1 Proto-Oncogene, serine/threonine Kinase (RAF1), RAF1 (gene 5894) (UniProt P04049). The experiment in a line: NVS_ENZ_hRAF1: NovaScreen (NVS) Enzymatic Assay for human Raf-1 Proto-Oncogene, serine/threonine Kinase (RAF1) (AID 2283216). A digest of the protocol:
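Single-point screening at 25 uM (duplicate), followed by singleton concentration-response to 50 uM maximum for chemicals exceeding threshold. Enzyme activity from fluorescent substrate-product mobility-shift separation after 1 h, relative to DMSO.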

The test system of assay [7] is rat Monoamine Oxidase, MAO-A, Central (MAOAC), gene 29253. The experiment in a line: NVS_ENZ_rMAOAC: NovaScreen (NVS) Enzymatic Assay for rat Monoamine Oxidase, MAO-A, Central (MAOAC) (AID 2283243).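 Note: potency refers to inhibition seen as signal drop below DMSO baseline.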 A digest of the protocol: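 Scintillation read-out of MAO-A activity in rat brain lysate, 1.5 h post-dosing. Primary single-concentration screen: 25 uM, duplicate; actives re-tested in concentration series. DMSO = negative control/baseline.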

Assay [8] addresses Voltage-dependent N-type calcium channel subunit alpha-1B (Rattus norvegicus) (UniProt Q02294). Nature of the assay: NVS_IC_rCaChN: NovaScreen (NVS) Ion Channel Assay for rat Calcium Channel, Type N (CaChN) (AID 2283317).
In assay [9] the target is rat Oxytocin Receptor (OXT), Oxtr (gene 25342) (UniProt P70536). Nature of the assay: NVS_GPCR_rOXT: NovaScreen (NVS) G Protein-Coupled Receptor Assay for rat Oxytocin Receptor (OXT) (AID 2283330). The method, boiled down:
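Binding to rat uterine membrane receptor was followed by scintillation counting of filter-trapped radioligand after 1 h. A 25 uM duplicate single-point screen preceded concentration series with a top of 50 uM. Signal loss was analysed relative to DMSO.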

In assay [10] the target is rat Corticotropin Releasing Factor Receptor (CRF), Crhr1 (gene 58959) (UniProt P35353). The experiment in a line: NVS_GPCR_rCRF: NovaScreen (NVS) G Protein-Coupled Receptor Assay for rat Corticotropin Releasing Factor Receptor (CRF) (AID 2283300). A digest of the protocol: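 Single-concentration (25 uM, duplicate) radioligand binding on rat cortical membrane preparations, counted by scintillation after 2 h. Activity scored as signal loss relative to DMSO negative control.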

Assay [11] can be described thus: ATG_M_32_XSP2: Attagene TRANS-FACTORIAL Multi-Species (XSP2) HepG2 Assay for M19 Transcription Factor (Internal Marker) (AID 2283826). The method, boiled down:
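HepG2 cells transiently transfected with GAL4-UAS reporter units; XSP2 panel included 3 nM 6-alpha-fluorotestosterone and 1.5 nM norgestrel for androgen receptor stimulation. Reporter mRNA read 24 h post-dosing by RT-PCR/capillary electrophoresis; fitted upward versus DMSO.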

Assay [12] deals with human Protein Tyrosine Phosphatase Receptor Type C (PTPRC), PTPRC (gene 5788) (UniProt P08575). Nature of the assay: NVS_ENZ_hPTPRC: NovaScreen (NVS) Enzymatic Assay for human Protein Tyrosine Phosphatase Receptor Type C (PTPRC) (AID 2283212). A digest of the protocol: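 Absorbance-based phosphatase activity of human PTPRC protein extracted from yeast was measured 1 h post-dosing. Compounds first tested at 25 uM in duplicate, then those passing threshold in singleton concentration series to 50 uM.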
Sequence of human Protein Tyrosine Phosphatase Receptor Type C (PTPRC), PTPRC (gene 5788) (P08575 whole entry, looked up): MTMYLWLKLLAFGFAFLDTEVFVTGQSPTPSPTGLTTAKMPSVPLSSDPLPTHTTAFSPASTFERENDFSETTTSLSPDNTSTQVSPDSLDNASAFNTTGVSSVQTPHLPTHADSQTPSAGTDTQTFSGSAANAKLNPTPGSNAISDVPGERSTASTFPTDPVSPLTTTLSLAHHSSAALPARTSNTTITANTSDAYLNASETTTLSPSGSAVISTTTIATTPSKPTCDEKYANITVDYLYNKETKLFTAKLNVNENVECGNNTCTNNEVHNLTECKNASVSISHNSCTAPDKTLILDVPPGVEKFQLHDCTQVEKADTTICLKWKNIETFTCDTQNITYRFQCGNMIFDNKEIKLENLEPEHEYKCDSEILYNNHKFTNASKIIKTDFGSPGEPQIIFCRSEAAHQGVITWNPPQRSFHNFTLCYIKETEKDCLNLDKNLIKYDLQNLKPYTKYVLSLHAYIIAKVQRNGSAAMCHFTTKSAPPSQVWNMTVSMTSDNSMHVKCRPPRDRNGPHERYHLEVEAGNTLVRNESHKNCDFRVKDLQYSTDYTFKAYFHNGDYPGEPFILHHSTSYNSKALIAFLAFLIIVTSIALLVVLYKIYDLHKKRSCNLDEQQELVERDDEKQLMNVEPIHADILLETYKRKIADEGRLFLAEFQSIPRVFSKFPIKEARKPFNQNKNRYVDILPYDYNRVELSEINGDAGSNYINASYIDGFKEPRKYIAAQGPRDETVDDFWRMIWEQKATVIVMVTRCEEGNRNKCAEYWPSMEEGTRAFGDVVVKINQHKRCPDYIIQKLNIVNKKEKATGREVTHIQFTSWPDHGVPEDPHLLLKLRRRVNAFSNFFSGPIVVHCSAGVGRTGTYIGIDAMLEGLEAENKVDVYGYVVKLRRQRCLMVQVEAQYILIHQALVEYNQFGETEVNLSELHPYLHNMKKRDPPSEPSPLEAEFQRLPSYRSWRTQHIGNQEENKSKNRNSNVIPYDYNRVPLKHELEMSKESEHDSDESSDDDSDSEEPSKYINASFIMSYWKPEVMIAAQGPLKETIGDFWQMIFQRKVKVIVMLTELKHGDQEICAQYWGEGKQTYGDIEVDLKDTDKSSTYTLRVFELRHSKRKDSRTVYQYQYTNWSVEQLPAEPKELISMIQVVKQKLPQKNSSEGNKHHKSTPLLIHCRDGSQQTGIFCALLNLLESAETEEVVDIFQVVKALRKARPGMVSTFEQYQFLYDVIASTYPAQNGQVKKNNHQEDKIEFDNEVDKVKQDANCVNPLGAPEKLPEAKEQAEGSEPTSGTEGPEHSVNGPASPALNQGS

Results filed as inconclusive are left out. The source made the active and inactive calls. Rule for the calls: active = hit-call score of the fitted dose curve at least 0.9, where 1 is the maximum; inconclusive = response in the unintended direction; inactive = score below 0.9.

Sequence of bovine Gamma-Aminobutyric Acid Type A Receptor BDZ, alpha 1 site (GABARa1), GABRA1 (gene 780973) (P08219 whole entry, looked up): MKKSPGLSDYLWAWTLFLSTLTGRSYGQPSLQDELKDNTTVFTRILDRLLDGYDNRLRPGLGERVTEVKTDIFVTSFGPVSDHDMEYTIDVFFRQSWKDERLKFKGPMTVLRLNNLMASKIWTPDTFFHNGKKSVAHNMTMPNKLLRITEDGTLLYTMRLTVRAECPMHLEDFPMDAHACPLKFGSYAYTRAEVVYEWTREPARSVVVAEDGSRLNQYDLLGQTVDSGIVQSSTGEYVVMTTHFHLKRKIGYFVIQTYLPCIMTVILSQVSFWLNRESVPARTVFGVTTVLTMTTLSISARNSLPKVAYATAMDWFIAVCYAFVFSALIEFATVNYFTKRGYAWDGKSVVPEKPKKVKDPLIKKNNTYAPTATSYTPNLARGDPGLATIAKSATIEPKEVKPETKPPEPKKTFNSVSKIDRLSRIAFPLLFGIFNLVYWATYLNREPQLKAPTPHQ
Sequence of rat Monoamine Oxidase, MAO-B, Central (MAOBC), Maob (gene 25750) (P19643 whole entry, looked up): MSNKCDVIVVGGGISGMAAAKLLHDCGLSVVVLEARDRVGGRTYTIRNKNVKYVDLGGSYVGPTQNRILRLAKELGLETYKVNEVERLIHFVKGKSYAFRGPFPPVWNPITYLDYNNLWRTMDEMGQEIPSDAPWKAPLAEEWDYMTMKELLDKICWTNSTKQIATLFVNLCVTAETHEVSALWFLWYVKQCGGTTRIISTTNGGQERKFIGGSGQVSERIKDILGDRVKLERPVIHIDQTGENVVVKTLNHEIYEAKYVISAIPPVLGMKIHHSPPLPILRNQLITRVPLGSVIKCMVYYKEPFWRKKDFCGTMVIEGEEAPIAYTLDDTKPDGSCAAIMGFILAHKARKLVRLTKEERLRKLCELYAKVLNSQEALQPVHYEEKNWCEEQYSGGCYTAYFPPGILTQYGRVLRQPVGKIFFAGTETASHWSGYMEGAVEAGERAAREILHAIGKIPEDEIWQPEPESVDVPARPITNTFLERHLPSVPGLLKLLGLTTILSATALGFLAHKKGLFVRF
Sequence of human Tyrosine Protein Kinase Receptor Tie-2 (Tie2), TEK (gene 7010) (Q02763 whole entry, looked up): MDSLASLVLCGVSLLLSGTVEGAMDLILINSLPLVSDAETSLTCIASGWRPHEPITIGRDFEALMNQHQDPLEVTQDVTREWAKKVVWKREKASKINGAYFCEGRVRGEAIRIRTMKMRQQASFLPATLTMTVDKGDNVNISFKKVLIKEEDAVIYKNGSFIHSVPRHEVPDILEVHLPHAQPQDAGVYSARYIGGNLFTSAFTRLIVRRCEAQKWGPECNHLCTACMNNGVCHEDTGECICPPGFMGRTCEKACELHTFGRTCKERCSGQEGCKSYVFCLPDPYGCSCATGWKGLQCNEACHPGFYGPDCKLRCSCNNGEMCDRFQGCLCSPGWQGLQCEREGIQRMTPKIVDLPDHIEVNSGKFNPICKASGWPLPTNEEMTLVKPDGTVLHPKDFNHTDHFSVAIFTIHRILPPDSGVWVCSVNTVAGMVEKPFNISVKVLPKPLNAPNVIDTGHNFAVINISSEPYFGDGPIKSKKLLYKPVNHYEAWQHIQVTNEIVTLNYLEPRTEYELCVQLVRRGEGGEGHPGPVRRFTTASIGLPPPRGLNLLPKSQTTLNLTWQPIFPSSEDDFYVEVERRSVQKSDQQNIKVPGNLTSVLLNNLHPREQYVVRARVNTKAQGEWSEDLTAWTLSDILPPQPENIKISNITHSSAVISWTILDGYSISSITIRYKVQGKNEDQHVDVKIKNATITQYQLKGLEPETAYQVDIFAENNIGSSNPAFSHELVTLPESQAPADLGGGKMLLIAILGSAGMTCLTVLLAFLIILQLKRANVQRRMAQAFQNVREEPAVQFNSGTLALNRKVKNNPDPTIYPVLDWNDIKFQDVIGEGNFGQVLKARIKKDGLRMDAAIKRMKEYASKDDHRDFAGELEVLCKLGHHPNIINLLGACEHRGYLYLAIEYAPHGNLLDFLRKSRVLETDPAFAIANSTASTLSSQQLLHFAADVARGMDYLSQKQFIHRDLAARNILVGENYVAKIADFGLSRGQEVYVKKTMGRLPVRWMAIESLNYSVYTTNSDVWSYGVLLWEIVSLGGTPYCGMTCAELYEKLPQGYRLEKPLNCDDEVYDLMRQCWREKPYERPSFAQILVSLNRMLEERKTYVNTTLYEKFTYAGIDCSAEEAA
Sequence of human Raf-1 Proto-Oncogene, serine/threonine Kinase (RAF1), RAF1 (gene 5894) (P04049 whole entry, looked up): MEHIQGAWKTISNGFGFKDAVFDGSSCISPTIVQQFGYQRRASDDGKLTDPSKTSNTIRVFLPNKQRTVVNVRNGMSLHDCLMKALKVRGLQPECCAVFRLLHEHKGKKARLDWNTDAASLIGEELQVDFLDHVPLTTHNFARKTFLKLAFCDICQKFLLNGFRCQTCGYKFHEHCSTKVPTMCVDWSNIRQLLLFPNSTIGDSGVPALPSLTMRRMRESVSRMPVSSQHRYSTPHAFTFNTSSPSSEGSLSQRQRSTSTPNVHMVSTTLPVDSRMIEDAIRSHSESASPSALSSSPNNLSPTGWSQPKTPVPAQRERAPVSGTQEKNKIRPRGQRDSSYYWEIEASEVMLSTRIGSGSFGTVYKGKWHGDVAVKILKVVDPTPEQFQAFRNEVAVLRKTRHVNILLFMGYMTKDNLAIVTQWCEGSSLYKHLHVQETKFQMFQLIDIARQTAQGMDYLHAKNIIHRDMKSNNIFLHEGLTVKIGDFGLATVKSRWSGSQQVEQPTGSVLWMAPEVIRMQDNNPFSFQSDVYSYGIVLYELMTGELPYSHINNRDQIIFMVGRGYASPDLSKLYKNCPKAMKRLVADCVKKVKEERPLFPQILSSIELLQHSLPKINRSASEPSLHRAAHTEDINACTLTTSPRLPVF
Sequence of rat Oxytocin Receptor (OXT), Oxtr (gene 25342) (P70536 whole entry, looked up): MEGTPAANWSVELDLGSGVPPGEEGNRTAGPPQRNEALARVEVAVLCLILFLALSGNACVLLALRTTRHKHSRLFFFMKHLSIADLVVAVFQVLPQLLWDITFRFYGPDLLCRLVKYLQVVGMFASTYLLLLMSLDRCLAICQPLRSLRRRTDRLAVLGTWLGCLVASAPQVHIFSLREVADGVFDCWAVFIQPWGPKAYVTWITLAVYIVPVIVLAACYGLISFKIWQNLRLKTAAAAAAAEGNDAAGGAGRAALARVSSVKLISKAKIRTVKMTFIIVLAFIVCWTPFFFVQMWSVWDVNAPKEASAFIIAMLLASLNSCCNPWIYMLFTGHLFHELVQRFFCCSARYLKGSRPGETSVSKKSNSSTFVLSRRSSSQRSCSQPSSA

Turning to `C#C[C@]1(O)CC[C@H]2[C@@H]3CCC4=CC(=O)CC[C@@H]4[C@H]3CC[C@@]21C`, the molecule was called inactive in assay [1] and in [2]. Moreover, in assay [3], the AC50 was 1.27 µM (active).
For the molecule `O=C1c2c(O)ccc(Nc3ccc(CCO)cc3)c2C(=O)c2c([N+](=O)[O-])ccc(O)c21`, the AC50 in assay [4] is 1.91 µM (active). The molecule was classed as inactive in assay [5].
In the case of `Cc1cc2c(cc1C(F)(F)F)N(C(=O)Nc1ccc(Oc3cccnc3C)nc1)CC2`, in assay [6], the AC50 is 6.86 µM (active).
As to `CC(CO)OC(C)CO` (stereo not given) (tested in a mixture with another compound), the outcome in assay [1] was inactive.
With `Cc1cccc(C)c1O`, the call in assay [2] was inactive.
For the molecule `O=c1ccc2ccccc2o1`, in [2], the AC50 was 12.5 µM (active).
As to `CCCCCCCCCC`, the outcome in assay [4], in assay [7], in [8] and in [9] was inactive.
As for `CCC(C)(C)C1CCC(O)CC1` (stereo not given), the result in assay [2], in [10] and in assay [11] was inactive.
On to `COc1ccc(/C=C/S(=O)(=O)NC(=O)c2ccc(C)cc2Cl)cc1`, for which the outcome in assay [6] and in assay [1] was inactive.
As for `S=C(NC1CCCCC1)NC1CCCCC1`, the AC50 in [4] was 17.2 µM (active).
For `Nc1nc(N)c2nc(CNc3ccc(C(=O)N[C@@H](CCC(=O)O)C(=O)O)cc3)cnc2n1`, the AC50 in assay [12] was 14.5 µM (active). Also, the outcome in assay [3] was inactive.
With `NC(=O)Cn1c(=O)cc(CCN2CCN(c3nccc4sccc34)CC2)c2ccc(F)cc21`, the result in assay [4] was inactive. The AC50 in assay [3] was 4.48 µM (active).
Turning to `CCCC(=O)OCCC(C)C`, the outcome in assay [4] and in assay [8] was inactive.

(Values after PubChem BioAssay (EPA / NIEHS).)
